# Data from the supplement of paper PMC12282887.
# ± gives the standard deviation of the averaged measurements.
# How the values were obtained:
# Assay in all cases: promoter activity interaction Z-score (Lux/OD deviation from empty-vector control); higher = stronger promoter induction by the compound
# [1] = test system: E. coli BW25113 acrABp lux reporter
# How it was run: (§1)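 At 37°C, E. coli BW25113 reporter cultures in 40 µl LB Lennox in 384-well plates were read for OD600 and luminescence every 30 min for 12 h. Windows were 0–8 h for wild type and 1–9 h for deletion strains, and wells under 10% of the median growth value were removed. The score is the Z-transformed residual of growth-normalised luminescence against a control fit.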
# [2] = test system: E. coli BW25113 marRABp lux reporter
# How it was run: as §1
# [3] = test system: E. coli BW25113 micFp lux reporter
# How it was run: as §1
# [4] = test system: E. coli BW25113 ompFp lux reporter
# How it was run: as §1
# [5] = test system: E. coli BW25113 robp lux reporter
# How it was run: as §1
# [6] = test system: E. coli BW25113 soxSp lux reporter
# How it was run: as §1
# [7] = test system: E. coli BW25113 tolCp lux reporter
# How it was run: as §1
# [8] = 1.9 µg/ml, genetic background: wild type
# [9] = 1.9 µg/ml, genetic background: ΔmarA
# [10] = 1.9 µg/ml, genetic background: Δrob
# [11] = 1.9 µg/ml, genetic background: ΔsoxS
# [12] = 3.7 µg/ml, genetic background: wild type
# [13] = 3.7 µg/ml, genetic background: ΔmarA
# [14] = 3.7 µg/ml, genetic background: Δrob
# [15] = 3.7 µg/ml, genetic background: ΔsoxS
# [16] = 7.4 µg/ml, genetic background: wild type
# [17] = 7.4 µg/ml, genetic background: ΔmarA
# [18] = 7.4 µg/ml, genetic background: Δrob
# [19] = 7.4 µg/ml, genetic background: ΔsoxS
compound,measurement,setting,value
CCCCCCCCCCCCC[N+](C)(C)Cc1ccccc1 [Benzalkonium],promoter activity interaction Z-score,[1]; [8],-0.513 ± 0.068
same,promoter activity interaction Z-score,[1]; [9],-0.237 ± 0.34
same,promoter activity interaction Z-score,[1]; [10],-0.388 ± 0.4
same,promoter activity interaction Z-score,[1]; [11],0.294 ± 0.89
same,promoter activity interaction Z-score,[1]; [12],-0.16 ± 0.06
same,promoter activity interaction Z-score,[1]; [13],-0.795 ± 0.15
same,promoter activity interaction Z-score,[1]; [14],-0.554 ± 0.18
same,promoter activity interaction Z-score,[1]; [15],0.231 ± 0.94
same,promoter activity interaction Z-score,[1]; [16],-0.426 ± 0.23
same,promoter activity interaction Z-score,[1]; [17],-0.878 ± 0.33
same,promoter activity interaction Z-score,[1]; [18],-0.727 ± 0.24
same,promoter activity interaction Z-score,[1]; [19],0.0433 ± 0.71
same,promoter activity interaction Z-score,[2]; [8],-0.577 ± 0.068
same,promoter activity interaction Z-score,[2]; [9],0.106 ± 0.047
same,promoter activity interaction Z-score,[2]; [10],-0.463 ± 0.11
same,promoter activity interaction Z-score,[2]; [11],-0.158 ± 0.0077
same,promoter activity interaction Z-score,[2]; [12],-0.168 ± 0.0038
same,promoter activity interaction Z-score,[2]; [13],-0.194 ± 0.23
same,promoter activity interaction Z-score,[2]; [14],-0.586 ± 0.14
same,promoter activity interaction Z-score,[2]; [15],-0.214 ± 0.035
same,promoter activity interaction Z-score,[2]; [16],-0.235 ± 0.61
same,promoter activity interaction Z-score,[2]; [17],-0.581 ± 0.057
same,promoter activity interaction Z-score,[2]; [18],-0.529 ± 0.065
same,promoter activity interaction Z-score,[2]; [19],-0.255 ± 0.23
same,promoter activity interaction Z-score,[3]; [8],-0.76 ± 0.023
same,promoter activity interaction Z-score,[3]; [9],0.0652 ± 0.0013
same,promoter activity interaction Z-score,[3]; [10],0.0861 ± 0.12
same,promoter activity interaction Z-score,[3]; [11],0.559 ± 0.1
same,promoter activity interaction Z-score,[3]; [12],-0.0239 ± 0.31
same,promoter activity interaction Z-score,[3]; [13],0.0187 ± 0.025
same,promoter activity interaction Z-score,[3]; [14],-0.0547 ± 0.088
same,promoter activity interaction Z-score,[3]; [15],0.312 ± 0.19
same,promoter activity interaction Z-score,[3]; [16],-0.0221 ± 0.06
same,promoter activity interaction Z-score,[3]; [17],0.112 ± 0.063
same,promoter activity interaction Z-score,[3]; [18],-0.178 ± 0.013
same,promoter activity interaction Z-score,[3]; [19],0.584 ± 0.26
same,promoter activity interaction Z-score,[4]; [8],-0.908 ± 0.23
same,promoter activity interaction Z-score,[4]; [9],-0.356 ± 0.42
same,promoter activity interaction Z-score,[4]; [10],-1.25 ± 0.58
same,promoter activity interaction Z-score,[4]; [11],-0.386 ± 0.51
same,promoter activity interaction Z-score,[4]; [12],-0.513 ± 0.059
same,promoter activity interaction Z-score,[4]; [13],-0.652 ± 0.036
same,promoter activity interaction Z-score,[4]; [14],-1.38 ± 0.51
same,promoter activity interaction Z-score,[4]; [15],-0.498 ± 0.53
same,promoter activity interaction Z-score,[4]; [16],-0.731 ± 0.65
same,promoter activity interaction Z-score,[4]; [17],-1.05 ± 0.44
same,promoter activity interaction Z-score,[4]; [18],-1.75 ± 0.21
same,promoter activity interaction Z-score,[4]; [19],-0.339 ± 0.55
same,promoter activity interaction Z-score,[5]; [8],-1.53 ± 0.13
same,promoter activity interaction Z-score,[5]; [9],-0.233 ± 0.25
same,promoter activity interaction Z-score,[5]; [10],-0.222 ± 1.1
same,promoter activity interaction Z-score,[5]; [11],-0.27 ± 0.21
same,promoter activity interaction Z-score,[5]; [12],-0.668 ± 0.089
same,promoter activity interaction Z-score,[5]; [13],-0.453 ± 0.016
same,promoter activity interaction Z-score,[5]; [14],-0.648 ± 0.67
same,promoter activity interaction Z-score,[5]; [15],-0.627 ± 0.58
same,promoter activity interaction Z-score,[5]; [16],-0.364 ± 0.19
same,promoter activity interaction Z-score,[5]; [17],-0.432 ± 0.13
same,promoter activity interaction Z-score,[5]; [18],-0.777 ± 0.35
same,promoter activity interaction Z-score,[5]; [19],-0.0429 ± 0.032
same,promoter activity interaction Z-score,[6]; [8],-0.311 ± 0.12
same,promoter activity interaction Z-score,[6]; [9],0.435 ± 0.12
same,promoter activity interaction Z-score,[6]; [10],0.153 ± 0.081
same,promoter activity interaction Z-score,[6]; [11],0.8 ± 0.97
same,promoter activity interaction Z-score,[6]; [12],-0.00893 ± 0.087
same,promoter activity interaction Z-score,[6]; [13],0.517 ± 0.017
same,promoter activity interaction Z-score,[6]; [14],-0.0801 ± 0.15
same,promoter activity interaction Z-score,[6]; [15],0.388 ± 0.66
same,promoter activity interaction Z-score,[6]; [16],-0.156 ± 0.16
same,promoter activity interaction Z-score,[6]; [17],0.256 ± 0.12
same,promoter activity interaction Z-score,[6]; [18],-0.261 ± 0.034
same,promoter activity interaction Z-score,[6]; [19],0.23 ± 0.41
same,promoter activity interaction Z-score,[7]; [8],-0.208 ± 0.53
same,promoter activity interaction Z-score,[7]; [9],1.08 ± 0.12
same,promoter activity interaction Z-score,[7]; [10],1.06 ± 0.98
same,promoter activity interaction Z-score,[7]; [11],0.966 ± 0.54
same,promoter activity interaction Z-score,[7]; [12],-0.106 ± 0.92
same,promoter activity interaction Z-score,[7]; [13],1.89 ± 1.1
same,promoter activity interaction Z-score,[7]; [14],-0.289 ± 0.39
same,promoter activity interaction Z-score,[7]; [15],0.246 ± 0.11
same,promoter activity interaction Z-score,[7]; [16],0.0455 ± 1.8
same,promoter activity interaction Z-score,[7]; [17],0.506 ± 0.55
same,promoter activity interaction Z-score,[7]; [18],-0.0996 ± 0.22
same,promoter activity interaction Z-score,[7]; [19],1.32 ± 2
same,promoter activity interaction Z-score,"[7]; 14.9 µg/ml, genetic background: ΔsoxS",1.08 ± 0.5
